# Assay results from PubChem BioAssay (NCI).
# About 83,000 compounds went through this panel and 20% of them were active in at least one assay; those are over-represented in the sample as a whole.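 Testing used 96-well plates and a 48-hour single-concentration exposure. Example: -40 means 40% of the starting cells died.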 A number with no mark means an inactive call. Active and inactive are the calls of the source.
# Test system: UO-31 renal
# Test: NCI-60 one-dose screen, 48 h (100 = growth as untreated, 0 = no growth, -100 = all killed)
# Conditions: 10 µM unless noted
# Description: Growth inhibition of the UO-31 human tumor cell line is measured as a screen for anti-cancer activity. Cells are grown in 96 well plates and exposed to the test compound for 48 hours. Compounds are tested at a single concentration, which is 10^-5 M for most compounds. The reported endpoint is percent growth (GI% or GIPRCNT), where numbers from 0 - 100% represent growth inhibition, and numbers from -100% - 0 represent cell death. For example, a value of 40 represents 60% growth inhibition. A value of 0 means no net growth occurred over the course of the experiment. A value of -40 indicates 40% of cells at the beginning of the experiment died by the end of the experiment. A value of -100 means all cells are dead at the end of the experiment.
# NCI-60 Human Tumor Cell Lines Screen was performed using the standard one-dose NCI protocol, which is described in more detail at https://dtp.cancer.gov/discovery_development/nci-60/default.htm.
# Compounds with GIPRCNT values below 10 were considered active. Activity score was based on GIPRCNT using the following formula: […]
# Score is 0 for GIPRCNT values of 100 or above, 50 for GIPRCNT values of 0, and 100 for GIPRCNT values of -100.
row,Compound,growth
1,NC(CS/C(Cl)=C/Cl)C(=O)O (stereo not given),82.6%
2,CCCCCCCCCCCCCCCCCC1=NCCCN1CCO,93.4%
3,CCCCCCCCCCCC[n+]1ccc2ccccc2c1,-23.8% (active)
4,NC(=S)N/N=C/c1ncccc1O,1.36% (active)
5,CCCc1cc(=O)oc2c3c(c4c(c12)OC(C)(C)CC4)OC(C)[C@H](C)[C@@H]3O (stereo not given in full),34.9%
6,CC(/C=N/NC(N)=S)Cc1ccc(C(C)C)cc1 (stereo not given),45%
7,Cc1nnc(N/N=C/c2ccc([N+](=O)[O-])o2)[nH]c1=O,5.83% (active)
8,CCOC(=O)C1(C)CCCC1N (stereo not given),83.7%
9,Cc1ccc(N2C(=O)C=CC2=O)cc1,90%
10,CCNc1nnnn1CC,108%
11,CN(Cc1ccccc1)c1ccc(SC#N)cc1,37.7%
12,C(=N\Nc1ccc2ccccc2n1)/c1ccccn1,-29.8% (active)
13,CCC(C)(O)Cc1ccc(Cl)cc1 (stereo not given),94.2%
14,CCCCCCCCCCCCN1C(C)=CS/C1=C\C=C\c1scc(C)[n+]1CCCCCCCCCCCC,62.6%
15,CCCN(CCC)C(=O)c1ccc(C)cc1,94.1%
16,O=[n+]1c2ccccc2n([O-])c2cc(Cl)ccc21,55.7%
17,Cc1cccc2c(N)c3ccccc3nc12,-53.9% (active)
18,O=C(O)c1cccc2cccc(-c3c4ccc(=O)c(O)c-4oc4c(O)c(O)ccc34)c12,66.6%
19,O=C1C=CC(=O)N1C1CCCCCCCCCCC1,60.4%
20,C[C@@]1(CO)[C@H](O)CC[C@@]2(C)[C@H]1CC[C@H]1C[C@@H]3C[C@@]12CC[C@@]3(O)COC(=O)CN,22.7%

row,Compound,growth
1,CN(C)CCN(C)CC(C)(C)C(=O)/C=C/c1ccc(Cl)c(Cl)c1,-100% [100 µM] (active)
2,CCCCN(CCCC)CCCCCCCCCCO,81.3%
3,CCCCCCCCCCCCCCCc1ccc(C(=O)C[n+]2ccccc2)cc1,-97.2% (active)
4,CCCCCCN(CCCCCC)CCCNc1nccc2ccccc12,15.2%
5,OC(c1cc(-c2ccc(Cl)cc2)nc2c(Cl)cccc12)C1CCCCN1 (stereo not given),-74.5% (active)
6,S=C=Nc1ccc(N2CCOCC2)cc1,84.5%
7,O=C(c1ccccc1)C(O)C(Br)(CBr)c1ccccc1 (stereo not given),96.3%
8,CCC1C[N+]2=C(c3cc(OC)c(OC)cc3CC2)c2c1cc1n2CCc2cc(OC)c(OC)cc2-1 (stereo not given),90.3%
9,COc1cc(/C=C/C(=O)CC(=O)/C=C/c2ccc(O)c(OC)c2)ccc1O,13%
10,OC(c1cc(C23CC4CC(CC(C4)C2)C3)nc2c(Cl)cc(Cl)cc12)C1CCCCN1 (stereo not given),-83.3% (active)
11,CCc1cnc2ccccc2c1/C=C/c1ccc(N(C)C)cc1,44.6%
12,CCCCCCCCCCCC[n+]1ccc(CCCCCCCCC)cc1,-19.4% (active)
13,O=[N+]([O-])c1ccc(Oc2ccccc2Cl)c([N+](=O)[O-])c1,81.9%
14,COc1ccc(NC(=O)/C(=C/N2C(=O)/C(=C/c3ccc(OC)c(OC)c3)NC2=S)C(C)=O)cc1,54.6%
15,Oc1ccc2ccccc2c1N=Nc1nccs1,59.3%
16,c1csc(-c2[nH]nc3c2CCc2ccccc2-3)c1,53.8%
17,CCCCCCCCCCCC[n+]1ccccc1 (tested in a mixture with another compound),1.25% (active)
18,CC(=O)OC1CC2CCC1(C)C2(C)C (stereo not given),87.3%
19,COc1cc(/C=C2\SC(=S)N(/C=C/c3nc4ccccc4[nH]c3=O)C2=O)cc(OC)c1OC,2.14% (active)
20,CC(=O)c1c(O)c(C)c(O)c2c1OC1=CC(=O)C(C(C)=O)C(=O)C12C (stereo not given),58.7%
